From PubChem BioAssay
A selection: hits, their analogues and other compounds. The true share with any hit is near 3%.
Tau fluor cs – counter-screen for tau fibril formation inhibitors | tau K18 P301L Alexa594 fluorescence, heparin fibrillization | Potency, µM (doses to about 57.7 µM), for the others: top-dose activity change, negative = decrease | 280,000 tested, 0.93% active; note: potency is the fitted concentration of half-maximal effect; nearly all actives have a fitted effect of over 55% in size
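Human K18 P301L tau (15 uM unlabeled plus 0.24 uM Alexa 594-labeled, final) in 100 mM sodium acetate pH 7 was mixed with compound and 20 uM heparin and incubated 6 hr at 37 C.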
Tau FP inhib – inhibitors of human tau fibril formation. P10636. K18 P301L tau heparin fibrillization, Alexa594 FP, 6 h. Potency, µM (doses to about 57.7 µM), for the others: at the top dose activity, negative = inhibition, usual class: inhibitors. 280,000 tested, 0.39% active. AID 1468; note: potency is the fitted concentration of half-maximal effect; nearly all actives have a fitted effect of over 55% in size
Target sequence (P10636 561-689 P618L limits assumed): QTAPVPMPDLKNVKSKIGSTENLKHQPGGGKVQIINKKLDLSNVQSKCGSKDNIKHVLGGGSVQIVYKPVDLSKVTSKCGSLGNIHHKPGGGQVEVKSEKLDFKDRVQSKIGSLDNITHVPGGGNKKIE
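Human K18 P301L fragment (15 uM unlabeled plus 0.24 uM Alexa 594-labeled) in 100 mM sodium acetate pH 7 with compound, aggregation induced by 20 uM heparin for 6 hr at 37 C. ThT (30 uM) added for 1 hr, then Alexa 594 FP read.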
FBPA coupling cs – counter-screen for Giardia aldolase inhibitors: coupling enzyme system; coupling enzyme system counterscreen, AmpLite Red fluorescence; AID 2472; 290,000 tested, 0.67% active; activity change, negative = inhibition, % at 58.2 µM, hits read low; in the data active = activity change below about -30%
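First, compound is pin-transferred into glyceraldehyde-3-phosphate coupling-enzyme reagent at 57.5 uM final and held 10 min at RT. Next, substrate, coupling system and AmpLite Red are added. After 20 min RT, fluorescence (525/598 nm) is read.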
Tau fibril ThT – tau fibrillization inhibition (ThT binding). recombinant tau K18 P301L, heparin-induced fibrillization, ThT fluorescence. Potency, µM (titrated, usually from 57.4 µM), inactives show at the top dose activity, negative = inhibition, usual class: inhibitors. 270,000 tested, 2.1% active; note: potency is the fitted concentration of half-maximal effect; nearly all actives have a fitted effect of over 55% in size
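Using a mix of unlabeled (15 uM) and Alexa 594-labeled (0.24 uM) tau K18 P301L, heparin-triggered fibrillization over 6 hr at 37 C was scored by ThT fluorescence.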
JMJD2E inh – inhibitors of human JMJD2E histone demethylase | B2RXH2 | JMJD2E catalytic domain, FDH-coupled NADH fluorescence (FDH is formaldehyde dehydrogenase) | Potency, µM (top dose mostly 57.1 µM), for inactives: top-dose activity change, negative = inhibition, most hits filed as inhibitors | 230,000 tested, 1.6% active; active = well fitted inhibition curve with a large enough effect, not every such curve was filed as active; inconclusive = small, poorly fitted or top-dose-only effect, or another doubt; inactive = no such curve, though single readings can be large or run the other way;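 note: potency is the fitted concentration of half-maximal effect; 0% = wells with enzyme and -100% = buffer wells without enzyme; nearly all actives have a fitted effect of over 50% in size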
Target sequence (B2RXH2 1-337 limits assumed): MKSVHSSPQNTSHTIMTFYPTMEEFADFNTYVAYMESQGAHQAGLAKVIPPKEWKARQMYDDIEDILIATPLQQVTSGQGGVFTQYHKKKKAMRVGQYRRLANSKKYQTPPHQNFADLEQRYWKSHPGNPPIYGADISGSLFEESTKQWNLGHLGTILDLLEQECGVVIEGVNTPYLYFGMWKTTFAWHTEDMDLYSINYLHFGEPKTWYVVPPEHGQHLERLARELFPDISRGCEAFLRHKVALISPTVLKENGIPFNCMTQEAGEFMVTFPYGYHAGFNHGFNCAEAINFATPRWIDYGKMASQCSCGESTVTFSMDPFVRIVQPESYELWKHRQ
Active calls of the source: *; ? = inconclusive; / = not tested or not shown; ! = not confirmed by another sample; [ ] = another dose, or the depositor's remark. Unless noted, calls come from the whole dose curve; as a rule, active = well fitted curve in the direction sought with a large enough effect; inconclusive = small, poorly fitted or top-dose-only effect, or another doubt; inactive = no such curve, though single readings can be large; an effect the other way counts as inactive or inconclusive. Unless noted, % is set by controls: 0 for no effect and ±100 for the full control effect.

SMILES	Tau fluor cs	Tau FP inhib	FBPA coupling cs	Tau fibril ThT	JMJD2E inh
CC(=O)N(C1=C(N)C(=O)c2ccccc2C1=O)C(C)C	4%	3%	-43*	-5%	0%
CCC(C)Nc1nc(N)c([N+](=O)[O-])c(Nc2cc(OC)ccc2OC)n1 (configuration not stated)	18µM*[quencher]	-11%	2	16µM*	?
Cc1nnc(NC(=O)c2sc3nc(-c4cccs4)cc(C(F)(F)F)c3c2N)s1	-15%	2%	6	13µM*	?
Cc1ccc(C)c(Cn2c(C3CC(=O)N(c4ccccc4C)C3)nc3ccccc32)c1 (configuration not stated)	6%	13%	/	3%	/
O=C1/C(=C\c2ccc(O)c(O)c2)C(c2ccccc2)=NN1c1ccccc1	?	-4%	-1	?	14µM*
CCCCCCCCCCCCCCCC(=O)OCC(O)C1OC(=O)C(O)=C1O (configuration not stated)	-13%	-16%	9	?	/
CCOc1cc(C2Nc3cccc4cccc(c34)N2)ccc1O	5µM*[quencher]	?	-5	6.3µM*	3%
N[C@@H](C(=O)O)c1ccc(C(=O)O)c(O)c1	-8%	-11%	2	-12%	?
COC(=O)C1=C[C@@H](C(=O)OC)[C@@H]2C3=C(C(=O)[C@@]2(CC(C)C)NC(=O)c2ccccc2)[C@H](C)n2c(=O)n(-c4ccccc4)c(=O)n2[C@@H]3C1	/	/	-1	/	/
Cc1cccc(NCc2ccccc2O)c1C	?	12%	0	?	3%
CCOC(=O)c1ccc(NC(=O)CC2Nc3cccc4cccc(c34)NC2=O)cc1 (configuration not stated)	8.9µM*[quencher]	?	/	13µM*	/
Cc1ccccc1CSc1cn(CCNC(=O)c2cccs2)c2ccccc12	7.9µM*[quencher]	-17%	/	?	/
CNC(=O)/C(C#N)=C\c1cc(C)n(-c2ccc(N3CCOCC3)cc2)c1C	-9%	-8%	-1	-6%	-7%
O=C(Nc1ccc2oc(-c3cc(Br)ccc3Cl)nc2c1)c1cc2ccccc2o1	?	-2%	/	?	/
Clc1cccc(N/N=C(\Cc2nc3ccccc3[nH]2)c2ccccc2)c1	7.1µM*[quencher]	?	-3	?	-17%
CNC(=O)/C(C#N)=C\c1ccc(CNS(=O)(=O)c2ccccc2)o1	8%	-6%	-1	1%	3%
O=C(COc1ccccc1[N+](=O)[O-])N1CCC(c2nc3ccccc3o2)CC1	-15%	0%	/	-7%	/
CC1=C(C(=O)Nc2ccc(C)cc2C)C(C(C)C)n2nc(SCc3ccccc3Cl)nc2N1 (configuration not stated)	4%	-6%	/	1%	/
COC(=O)c1ccc2c(c1O)C(=O)c1ccccc1C2=O	?	-3%	-44*	5.6µM*	8%
Cc1cccc(C)c1OCC(=O)N=Nc1c(O)[nH]c2ccc(Br)cc12	?	-12%	1	?	-1%
N#CC1=C2SCN(Cc3ccco3)CN2C(=O)CC1c1c(F)cccc1Cl (configuration not stated)	-29%	?	-25	7.1µM*	?
C/C(=C\C(=O)c1ccc(F)cc1)Nc1ccc(N2CCOCC2)cc1	-20%	10%	-15	3.5µM*	?
O=C(COC(=O)c1cc(S(=O)(=O)N2CCc3ccccc3C2)ccc1Cl)NCc1ccco1	?	?	-13	32µM*	-3%
C=CCN1C(=O)/C(=c2\sc3nc(=O)c(Cc4ccc(OC)c(OC)c4)nn3c2=O)c2ccccc21	-30%	?	6	28µM*	-3%
CC/C(C)=N\Nc1nc(-c2cc3cc(OC)ccc3oc2=O)cs1	18µM*[quencher]	?	-1	22µM*	?
SMILES	Tau fluor cs	Tau FP inhib	FBPA coupling cs	Tau fibril ThT	JMJD2E inh
COc1ccc(S(=O)(=O)N=C2C=C(C)C(=O)C(C)=C2)cc1	-21%	7%	-3	-24%	2%
O=C(/C=C/Nc1ccccc1Oc1ccccc1)c1ccco1	?	-10%	0	?	-8%
O=[N+]([O-])c1ccc(/C([O-])=C(/C(=S)NCc2ccco2)[n+]2ccccc2)cc1	-21%	?	-25	25µM*	14µM*
Cc1cc(C)cc(NC(c2cccc(Cl)c2)c2nnc(-c3ccccc3)o2)c1 (configuration not stated)	-29%	?	/	-13%	/
COc1ccc(/C=C2\SC(=N)N(c3nccs3)C2=O)cc1OC	-11%	9%	5	10µM*	-6%
CN(C)CCCN1c2ccccc2Sc2ccccc21	-23%	11%	-2	?	?
O=S(=O)(c1ccc(Br)cc1)c1nc(-c2ccco2)oc1SCc1ccccc1Cl	?	-11%	/	-3%	/
CC(C)CCC[C@@H](C)[C@H]1CC[C@H]2[C@@H]3CC=C4CC(O)CC[C@]4(C)[C@H]3CC[C@]12C (some centres not stated)	/	/	0	/	/
CC(C)Nc1nnc(SCC(=O)Nc2ccc3c(c2)C(=O)c2ccccc2C3=O)s1	13µM*[quencher]	14%	-3	10µM*	3%
CCC(=O)N1CCc2cc(S(=O)(=O)CCC(=O)N3CCN(c4cccc(C)c4)C(C)C3)ccc21 (configuration not stated)	-12%	-3%	/	?	/
CC1(OC(=O)CCc2ccccc2)C(=O)C=C2C=C(c3ccc(C#N)cc3)N(CC3CC3)C=C2C1=O (configuration not stated)	-2%[11.6 µM]	3%[11.6 µM]	-13	?	?
COC(=O)CCC(=O)OC1(C)C(=O)C2=CN(CCCCO)C(c3ccc(OC)cc3)=CC2=C(Br)C1=O (configuration not stated)	6%[11.6 µM]	6%[11.6 µM]	-47*!	15%[11.5 µM]	-9%[11.4 µM]
c1cc2c3c(cccc3c1)C(N1CCCCCC1)=N2	0%	-1%	-23	-6%	?
Nc1ncnc2c1nc(Sc1ccc(Cl)cc1)n2[C@H]1O[C@@H]2COP(=O)(O)O[C@H]2[C@@H]1O	0%	3%	/	-3%	5%
CCCCN1C(=O)/C(=C/C=C2\SCCN2C)SC1=S	?	?	-4	14µM*	-10%
COc1cccc(/C=N/NC(=O)CNC(=O)C2COc3ccccc3O2)c1O (configuration not stated)	-19%	-8%	0	-18%	18µM*
O=C1N/C(=N\S(=O)(=O)Cc2ccccc2)S/C1=C/c1cc([N+](=O)[O-])ccc1O	?	1%	12	5µM*	-5%
O=C(Oc1ccccc1F)c1nc(SCc2ccc(F)cc2)ncc1Cl	-25%	-15%	/	20µM*	/
CCc1ccc(CNC(=O)COc2cc(=O)n(CC)c3ccccc23)cc1	-2%	-1%	/	-13%	/
CC[C@H](C)[C@H](NC(=O)[C@H](CO)NC(=O)[C@H](CC(C)C)NC(=O)[C@@H]1CCCN1C(=O)[C@@H]1CCCN1C(=O)[C@H](CC(=O)O)NC(=O)[C@@H](N)CC(=O)O)C(=O)N[C@@H](CC(=O)O)C(=O)N[C@@H](CC(C)C)C(=O)N[C@H](C(=O)N[C@@H](Cc1ccccc1)C(=O)N[C@@H](Cc1cnc[nH]1)C(=O)N[C@@H](CC(C)C)C(=O)N[C@@H](CC(C)C)C(=O)N[C@@H](CCCNC(=N)N)C(=O)N[C@H](C(=O)N[C@@H](CC(C)C)C(=O)N[C@@H](CC(C)C)C(=O)N[C@@H](CCC(=O)O)C(=O)N[C@@H](CC(C)C)C(=O)N[C@@H](C)C(=O)N[C@@H](CCCNC(=N)N)C(=O)N[C@H](C(=O)N[C@@H](CCC(N)=O)C(=O)N[C@@H](CO)C(=O)N[C@@H](CCC(N)=O)C(=O)N[C@@H](CCCNC(=N)N)C(=O)N[C@@H](CCC(=O)O)C(=O)N[C@@H](CCCNC(=N)N)C(=O)N[C@@H](C)C(=O)N[C@@H](CCC(=O)O)C(=O)N[C@@H](CCC(N)=O)C(=O)N[C@@H](CC(N)=O)C(=O)N[C@@H](CCCNC(=N)N)C(=O)N[C@H](C(=O)N[C@H](C(=O)N[C@@H](Cc1ccccc1)C(=O)N[C@@H](CC(=O)O)C(=O)N[C@@H](CO)C(=O)N[C@H](C(N)=O)C(C)C)[C@@H](C)CC)[C@@H](C)CC)[C@@H](C)O)[C@@H](C)O)[C@@H](C)O	/	/	2	/	/
